# In the supplement of paper PMC10849652:
# Of roughly 8,800 targets only a part is listed; those with a hit were picked by preference. About 0.5% of all pairs of compound and target were hits. Values without a mark were called inactive.
# Legend:
# Assay in all cases: log2 fold change, soluble protein after heating vs DMSO (PISA); higher = thermal stabilisation; K562 lysate, 10 uM; active = over 0.2 and 3.5 SD of the protein, either way, in both replicates (recomputed)
# [1] = compound: CCCS(=O)(=O)Nc1ccc(F)c(C(=O)c2c[nH]c3ncc(Cl)cc23)c1F
# Method in brief: (§1)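 Values give the log-two fold change in thermal stability against solvent controls, from duplicates. Crude K562 extract at 1 mg/mL protein, made by dounce homogenisation in PBS pH 7.4 with 1 mM MgCl2, was treated with 10 μM compound for 30 min. After 3 min heating across 48°C-58°C, aliquots were pooled, adjusted to 0.5% NP-40 at 4°C and centrifuged at 21,000xg for 90 min. The supernatant was measured by TMTpro 16plex LC-MS/MS with channel sums equalised.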
# barasertib = compound: CCN(CCCOc1ccc2c(Nc3cc(CC(=O)Nc4cccc(F)c4)[nH]n3)ncnc2c1)CCOP(=O)(O)O [barasertib]
# Method in brief: as §1
# [2] = compound: CC[C@@H]1C(=O)N(C)c2cnc(Nc3ccc(C(=O)NC4CCN(C)CC4)cc3OC)nc2N1C1CCCC1
# Method in brief: as §1
# volasertib = compound: CC[C@@H]1C(=O)N(C)c2cnc(Nc3ccc(C(=O)N[C@H]4CC[C@H](N5CCN(CC6CC6)CC5)CC4)cc3OC)nc2N1C(C)C [volasertib]
# Method in brief: as §1
# [3] = compound: CCn1c(C(=O)N(C2CC2)C2CC2)cc2c3c(ncn3C)c(Nc3cc(C)n(C)n3)nc21
# Method in brief: as §1
# [4] = compound: CCn1cc(-c2ccnc3[nH]c(-c4cccc(CN(C)C)c4)cc23)c(-c2ccc(NC(=O)N(C)C)cc2)n1
# Method in brief: as §1
# [5] = compound: CN1CCC(CNc2ccc3ncc(-c4cccc(OC(F)(F)F)c4)n3n2)CC1
# Method in brief: as §1
# saracatinib = compound: CN1CCN(CCOc2cc(OC3CCOCC3)c3c(Nc4c(Cl)ccc5c4OCO5)ncnc3c2)CC1 [saracatinib]
# Method in brief: as §1
# sotrastaurin = compound: CN1CCN(c2nc(C3=C(c4c[nH]c5ccccc45)C(=O)NC3=O)c3ccccc3n2)CC1 [sotrastaurin]
# Method in brief: as §1
# alvocidib = compound: CN1CC[C@H](c2c(O)cc(O)c3c(=O)cc(-c4ccccc4Cl)oc23)[C@H](O)C1 [alvocidib]
# Method in brief: as §1
# Tubastatin A = compound: CN1CCc2c(c3ccccc3n2Cc2ccc(C(=O)NO)cc2)C1 [Tubastatin A]
# Method in brief: as §1
# [6] = compound: CNC(=O)C1=CC=CC=C1NC2=NC(=NC=C2Cl)NC3=C(C=C(C=C3)N4CCOCC4)OC
# Method in brief: as §1
# [7] = compound: CNc1nc(-c2ccc3c(N)n[nH]c3c2)cc(N2C[C@@H](C(=O)NC3CCCCC3)CC[C@H]2C)n1
# Method in brief: as §1
# encorafenib = compound: COC(=O)N[C@@H](C)CNc1nccc(-c2cn(C(C)C)nc2-c2cc(Cl)cc(NS(C)(=O)=O)c2F)n1 [encorafenib]
# Method in brief: as §1
# [8] = compound: COC(=O)[C@H](CCSC)NC(=O)C1=C(C=C(C=C1)NC[C@H](CS)N)C2=CC=CC=C2
# Method in brief: as §1
# alisertib = compound: COc1cc(Nc2ncc3c(n2)-c2ccc(Cl)cc2C(c2c(F)cccc2OC)=NC3)ccc1C(=O)O [alisertib]
# Method in brief: as §1
# [9] = compound: COc1cc2nc(-c3cc(F)ccc3O)nc(N[C@@H]3CNC[C@H]3C(C)(C)O)c2cc1OC
# Method in brief: as §1
# gefitinib = compound: COc1cc2ncnc(Nc3ccc(F)c(Cl)c3)c2cc1OCCCN1CCOCC1 [gefitinib]
# Method in brief: as §1
# vemurafenib = compound: CCCS(=O)(=O)Nc1ccc(F)c(C(=O)c2c[nH]c3ncc(-c4ccc(Cl)cc4)cc23)c1F [vemurafenib]
# Method in brief: as §1
# defactinib = compound: CNC(=O)c1ccc(Nc2ncc(C(F)(F)F)c(NCc3nccnc3N(C)S(C)(=O)=O)n2)cc1 [defactinib]
# Method in brief: as §1
# Chain of UniProt Q6TDU7 (Q6TDU7 whole entry, looked up): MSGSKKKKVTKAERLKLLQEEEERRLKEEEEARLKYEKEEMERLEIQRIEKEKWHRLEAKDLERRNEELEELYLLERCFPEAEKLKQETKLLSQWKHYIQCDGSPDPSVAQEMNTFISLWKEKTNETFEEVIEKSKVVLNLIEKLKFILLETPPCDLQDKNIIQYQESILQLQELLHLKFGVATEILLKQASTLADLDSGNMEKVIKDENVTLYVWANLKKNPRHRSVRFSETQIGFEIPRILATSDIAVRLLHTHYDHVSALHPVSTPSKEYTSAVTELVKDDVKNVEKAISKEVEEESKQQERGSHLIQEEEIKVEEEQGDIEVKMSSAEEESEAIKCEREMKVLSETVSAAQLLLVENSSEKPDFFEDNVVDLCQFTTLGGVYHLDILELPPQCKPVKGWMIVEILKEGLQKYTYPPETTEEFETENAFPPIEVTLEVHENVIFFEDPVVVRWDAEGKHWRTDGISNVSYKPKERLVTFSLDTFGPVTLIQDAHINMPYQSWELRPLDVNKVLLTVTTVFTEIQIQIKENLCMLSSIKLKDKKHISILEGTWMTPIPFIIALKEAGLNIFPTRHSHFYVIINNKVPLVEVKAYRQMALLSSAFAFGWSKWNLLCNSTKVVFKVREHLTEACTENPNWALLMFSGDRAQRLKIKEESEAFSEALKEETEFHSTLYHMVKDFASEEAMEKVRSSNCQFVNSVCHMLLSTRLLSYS
# Chain of UniProt Q9C0D2 (Q9C0D2 whole entry, looked up): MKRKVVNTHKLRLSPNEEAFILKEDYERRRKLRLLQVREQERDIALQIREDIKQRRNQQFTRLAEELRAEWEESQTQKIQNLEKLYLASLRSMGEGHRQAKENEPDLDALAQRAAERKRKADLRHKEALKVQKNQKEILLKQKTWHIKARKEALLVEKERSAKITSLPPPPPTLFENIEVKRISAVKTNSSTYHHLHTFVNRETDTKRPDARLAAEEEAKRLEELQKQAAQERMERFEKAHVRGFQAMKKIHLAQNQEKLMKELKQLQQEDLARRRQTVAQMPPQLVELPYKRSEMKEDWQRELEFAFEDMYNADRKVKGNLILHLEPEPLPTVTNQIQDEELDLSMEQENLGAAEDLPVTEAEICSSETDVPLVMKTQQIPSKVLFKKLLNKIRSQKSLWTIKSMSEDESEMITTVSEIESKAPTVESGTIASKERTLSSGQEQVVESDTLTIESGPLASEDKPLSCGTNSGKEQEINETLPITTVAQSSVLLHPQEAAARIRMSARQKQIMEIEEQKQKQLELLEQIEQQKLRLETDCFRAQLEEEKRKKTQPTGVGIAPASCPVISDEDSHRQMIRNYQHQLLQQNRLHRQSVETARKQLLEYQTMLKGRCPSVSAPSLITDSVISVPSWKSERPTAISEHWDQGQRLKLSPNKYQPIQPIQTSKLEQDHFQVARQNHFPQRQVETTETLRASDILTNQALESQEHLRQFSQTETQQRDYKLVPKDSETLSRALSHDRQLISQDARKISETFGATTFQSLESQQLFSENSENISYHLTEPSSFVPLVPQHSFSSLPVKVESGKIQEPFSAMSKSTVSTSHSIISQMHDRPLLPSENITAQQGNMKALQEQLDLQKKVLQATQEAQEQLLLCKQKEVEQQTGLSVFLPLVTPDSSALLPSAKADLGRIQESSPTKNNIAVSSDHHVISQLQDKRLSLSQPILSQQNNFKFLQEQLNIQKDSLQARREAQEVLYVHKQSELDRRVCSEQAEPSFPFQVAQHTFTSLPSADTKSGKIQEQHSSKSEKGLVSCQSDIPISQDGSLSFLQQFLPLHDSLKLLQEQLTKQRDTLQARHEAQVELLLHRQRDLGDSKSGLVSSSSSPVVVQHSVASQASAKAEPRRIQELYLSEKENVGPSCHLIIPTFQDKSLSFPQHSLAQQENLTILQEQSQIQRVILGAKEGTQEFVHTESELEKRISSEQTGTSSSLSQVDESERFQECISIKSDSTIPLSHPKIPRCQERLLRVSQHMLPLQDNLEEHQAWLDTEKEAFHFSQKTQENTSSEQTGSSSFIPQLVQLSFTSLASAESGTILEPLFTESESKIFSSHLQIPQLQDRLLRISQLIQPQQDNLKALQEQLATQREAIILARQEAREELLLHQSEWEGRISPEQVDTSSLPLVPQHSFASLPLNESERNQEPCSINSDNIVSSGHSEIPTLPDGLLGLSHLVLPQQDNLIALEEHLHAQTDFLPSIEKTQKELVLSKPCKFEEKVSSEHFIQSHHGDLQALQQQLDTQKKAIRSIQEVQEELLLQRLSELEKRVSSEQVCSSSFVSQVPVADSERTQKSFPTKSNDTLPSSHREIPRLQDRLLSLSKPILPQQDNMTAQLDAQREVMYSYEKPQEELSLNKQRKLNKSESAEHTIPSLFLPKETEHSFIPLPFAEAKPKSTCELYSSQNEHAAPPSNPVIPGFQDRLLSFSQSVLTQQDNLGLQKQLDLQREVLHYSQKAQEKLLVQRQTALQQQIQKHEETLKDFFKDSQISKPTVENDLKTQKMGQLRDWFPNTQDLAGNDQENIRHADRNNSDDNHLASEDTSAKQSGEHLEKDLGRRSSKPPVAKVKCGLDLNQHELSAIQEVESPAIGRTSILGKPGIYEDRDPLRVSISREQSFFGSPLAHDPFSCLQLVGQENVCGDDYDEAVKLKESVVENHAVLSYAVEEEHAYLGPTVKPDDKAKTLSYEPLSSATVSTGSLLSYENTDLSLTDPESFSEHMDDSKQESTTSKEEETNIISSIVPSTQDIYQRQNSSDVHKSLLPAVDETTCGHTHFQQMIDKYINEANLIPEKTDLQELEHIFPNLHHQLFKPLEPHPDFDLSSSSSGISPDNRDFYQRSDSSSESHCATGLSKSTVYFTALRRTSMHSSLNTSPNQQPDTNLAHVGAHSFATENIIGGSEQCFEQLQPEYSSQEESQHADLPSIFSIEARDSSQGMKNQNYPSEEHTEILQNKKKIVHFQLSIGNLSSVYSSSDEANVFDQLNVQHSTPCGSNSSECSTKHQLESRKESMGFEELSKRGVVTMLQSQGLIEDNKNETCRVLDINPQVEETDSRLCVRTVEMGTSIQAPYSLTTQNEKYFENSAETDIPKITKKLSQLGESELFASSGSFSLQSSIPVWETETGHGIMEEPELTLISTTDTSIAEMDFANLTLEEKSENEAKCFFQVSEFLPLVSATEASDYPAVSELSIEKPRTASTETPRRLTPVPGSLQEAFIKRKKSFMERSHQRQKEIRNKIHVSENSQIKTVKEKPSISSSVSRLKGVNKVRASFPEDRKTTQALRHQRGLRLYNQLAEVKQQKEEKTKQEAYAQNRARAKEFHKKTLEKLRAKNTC
# Chain of UniProt O43303 (O43303 whole entry, looked up): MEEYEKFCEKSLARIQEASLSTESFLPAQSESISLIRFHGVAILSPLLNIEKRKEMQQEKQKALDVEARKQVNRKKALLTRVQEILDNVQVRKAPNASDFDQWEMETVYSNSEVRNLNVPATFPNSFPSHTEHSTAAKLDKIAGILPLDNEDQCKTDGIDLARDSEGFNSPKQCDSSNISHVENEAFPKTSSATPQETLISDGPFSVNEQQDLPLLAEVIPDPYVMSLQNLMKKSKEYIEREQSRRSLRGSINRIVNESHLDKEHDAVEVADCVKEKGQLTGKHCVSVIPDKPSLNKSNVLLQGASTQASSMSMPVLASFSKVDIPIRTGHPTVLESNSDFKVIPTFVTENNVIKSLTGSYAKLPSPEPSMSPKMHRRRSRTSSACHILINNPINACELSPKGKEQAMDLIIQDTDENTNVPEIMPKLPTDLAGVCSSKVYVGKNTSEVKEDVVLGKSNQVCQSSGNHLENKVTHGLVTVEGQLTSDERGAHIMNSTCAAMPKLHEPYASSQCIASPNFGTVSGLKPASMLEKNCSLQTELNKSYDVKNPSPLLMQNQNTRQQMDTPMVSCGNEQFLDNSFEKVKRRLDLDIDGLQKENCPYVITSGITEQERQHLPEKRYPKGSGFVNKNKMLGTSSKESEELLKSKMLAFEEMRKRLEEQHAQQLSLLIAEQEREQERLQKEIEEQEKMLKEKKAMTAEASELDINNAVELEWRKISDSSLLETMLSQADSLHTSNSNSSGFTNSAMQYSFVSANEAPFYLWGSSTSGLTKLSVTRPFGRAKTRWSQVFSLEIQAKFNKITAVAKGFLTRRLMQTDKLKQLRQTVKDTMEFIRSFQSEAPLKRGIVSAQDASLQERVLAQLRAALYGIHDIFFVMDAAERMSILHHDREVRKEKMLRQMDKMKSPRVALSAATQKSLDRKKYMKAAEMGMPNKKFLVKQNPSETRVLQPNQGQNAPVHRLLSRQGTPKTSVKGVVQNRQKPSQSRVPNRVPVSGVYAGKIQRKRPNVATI
# Chain of UniProt Q96SZ6 (Q96SZ6 whole entry, looked up): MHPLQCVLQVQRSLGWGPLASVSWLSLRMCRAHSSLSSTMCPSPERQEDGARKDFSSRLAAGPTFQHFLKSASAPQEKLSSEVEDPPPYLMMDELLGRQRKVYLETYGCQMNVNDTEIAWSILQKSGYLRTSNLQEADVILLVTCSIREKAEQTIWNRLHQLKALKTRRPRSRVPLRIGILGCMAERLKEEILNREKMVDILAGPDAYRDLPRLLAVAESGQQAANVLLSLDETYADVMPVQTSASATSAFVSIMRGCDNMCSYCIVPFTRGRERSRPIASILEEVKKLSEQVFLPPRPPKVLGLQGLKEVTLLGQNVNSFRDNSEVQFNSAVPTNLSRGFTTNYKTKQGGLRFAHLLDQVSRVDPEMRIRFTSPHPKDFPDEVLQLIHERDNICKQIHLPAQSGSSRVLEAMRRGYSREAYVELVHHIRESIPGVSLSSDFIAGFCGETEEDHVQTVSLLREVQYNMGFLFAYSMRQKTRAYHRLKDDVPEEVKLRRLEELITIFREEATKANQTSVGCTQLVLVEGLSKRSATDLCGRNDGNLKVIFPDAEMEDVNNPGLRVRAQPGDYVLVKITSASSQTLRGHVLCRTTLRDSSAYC
# Chain of UniProt P0DMB2 (P0DMB2 whole entry, looked up): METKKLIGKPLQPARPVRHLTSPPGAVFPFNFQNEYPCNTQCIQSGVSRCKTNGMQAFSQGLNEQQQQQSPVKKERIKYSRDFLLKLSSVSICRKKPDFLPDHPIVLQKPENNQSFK
Target,log2 fold change [1],log2 fold change (barasertib),log2 fold change [2],log2 fold change (volasertib),log2 fold change [3],log2 fold change [4],log2 fold change [5],log2 fold change (saracatinib),log2 fold change (sotrastaurin),log2 fold change (alvocidib),log2 fold change (Tubastatin A),log2 fold change [6],log2 fold change [7],log2 fold change (encorafenib),log2 fold change [8],log2 fold change (alisertib),log2 fold change [9],log2 fold change (gefitinib),log2 fold change (vemurafenib),log2 fold change (defactinib)
C9orf72 (UniProt Q96LT7),-0.03,-0.091,0.034,0.088,0.022,-0.065,-0.015,0.082,0.011,0.001,0,-0.036,0.058,0.125,0.259 (active),0.014,0.102,-0.106,–,–
CEP295 isoform 3 (UniProt Q9C0D2),-0.058,-0.039,0.052,0.043,-0.028,-0.387,0.001,–,0.005,-0.039,-0.099,-0.029,–,-0.154,0.149,0.018,-0.016,-0.041,–,–
BICRA (UniProt Q9NZM4),0.055,0.165,–,0.036,-0.233,-0.133,-0.048,0.02,0,-0.113,0.335,0.101,0.884 (active),–,–,–,0.132,–,–,–
C8orf88 (UniProt P0DMB2),–,-0.053,–,–,0.027,0.084,0.011,0.051,-0.015,0.072,-0.064,0.07,-0.015,–,–,–,–,–,–,–
CEP57L1 (UniProt Q8IYX8),–,-0.06,0.227,–,0.044,-0.028,-0.066,-0.065,-0.007,-0.024,-0.143,0.141,-0.09,0.118,-0.023,-0.003,–,-0.038,–,–
CASC1 (UniProt Q6TDU7),–,1.04,–,–,-0.217,0.034,0.006,–,–,-0.023,0.317,–,–,–,–,–,–,–,–,–
"BRAF, A0A2R8Y8E0",–,–,-0.287,–,–,–,–,–,–,–,–,–,–,1.3,0.076,–,–,–,1.34,-0.029
CHD9 (UniProt Q3L8U1),–,–,–,–,-0.139,1.88 (active),-0.122,0.114,0.17,0.027,0.055,-0.064,-0.137,–,–,-0.369,–,0.111,-0.028,-0.147
ATXN2 (UniProt F8WB06),–,–,–,–,–,–,–,-0.088,–,–,–,–,-0.09,–,–,–,–,–,–,–
BBS7 (UniProt Q8IWZ6),–,–,-0.082,–,0.026,-0.255,0.067,0.217,0.044,0.027,-0.123,-0.028,-0.042,0.024,0.091,0.123,–,-0.016,0.375,-0.212
C3AR1 (UniProt Q16581),–,-0.172,–,–,–,-0.664 (active),-0.286,–,-0.004,0.055,–,–,–,–,–,0.358,–,0.053,–,–
CCP110 (UniProt O43303),–,0.07,-0.141,–,-0.022,–,–,-0.06,0.005,–,-0.045,-0.115,0.008,0.075,0.125,–,–,–,-0.202,0.181
BCORL1 isoform 3 (UniProt Q5H9F3),–,–,-0.033,–,-0.018,-0.546,0.344,-0.082,-0.099,-0.328,-0.006,-0.064,0.113,0.022,0.021,–,–,–,0.123,-0.213
BUD13 (UniProt Q9BRD0),–,0.092,-0.07,–,-0.037,0.076,-0.064,0.096,0.025,0.033,-0.015,-0.022,0.068,0.007,0.004,0.017,–,0.108,–,–
CDAN1 (UniProt H3BPZ6),–,–,–,–,–,–,–,–,0.175,–,–,–,–,–,–,–,–,–,–,–
C15orf39 (UniProt Q6ZRI6),–,-0.012,-0.047,–,-0.008,0.08,0.132,0.025,0.042,-0.04,-0.188,-0.031,0.089,0.047,0.059,0.036,–,-0.067,–,–
CDC25A (UniProt P30304),0.038,–,–,-0.053,0.033,–,–,-0.022,0.092,–,-0.406 (active),-0.121,0.035,–,–,0.005,0.019,-0.002,–,–
CDK5RAP1 (UniProt Q96SZ6),–,0.025,0.059,–,0.035,0.023,0.026,0.026,-0.037,0.019,-0.023,-0.06,-0.024,-0.057,0.029,-0.003,–,-0.007,-0.03,0.018
ATG4D (UniProt Q86TL0),–,-0.074,0.055,–,0.116,–,–,-0.188,0.058,–,-0.09,–,-0.008,-0.031,-0.155,–,–,–,–,–
CARHSP1 (UniProt H3BNU9),0.032,0.246,–,-0.161,–,0.16,-0.522,–,–,-0.027,–,–,–,–,–,-0.107,-0.003,-0.213,–,–
CCND3 (UniProt P30281),–,0.014,-0.056,–,-0.112,-0.116,0.075,0.086,0.016,0.144,-0.001,0.024,0.037,0.081,-0.128,0.073,–,0.201,–,–
